RE007 growth inh: less growth of the S. pombe RE007 Vpr strain; S. pombe RE007 Vpr strain, BacTiter-Glo ATP luminescence, 24 h; Potency, µM (doses to about 92.2 µM), inactives show at the highest dose activity change, negative = less growth, actives largely listed as inhibitors; 360,000 compounds, 0.21% hits; AID 651644; active = well fitted falling curve with a large enough effect; inconclusive = small, poorly fitted or top-dose-only effect; inactive = no such curve, though single readings can be large or run the other way; note: % is set by controls: 0 for no effect and ±100 for the full control effect; nearly all actives have a fitted effect of over 50% in size
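Fission yeast RE007 carrying one integrated HIV-1 vpr copy, seeded at OD 0.01 in PMG+AL medium with 23 nL pinned compound. Grown 24 h at 30 degrees; viability read by BacTiter-Glo luminescence after 5 min.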
Pf growth 96h: P. falciparum growth inhibition at 96 hours; 320,000 compounds, 6.9% hits; Potency, µM (series often up to 28.7 µM), without a hit: top-dose activity change, negative = inhibition, hits mostly inhibitors; AID 504834; P. falciparum luciferase reporter growth, 96 h; note: % is set by controls: 0 for no effect and ±100 for the full control effect
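Luminescence readout: decreased luciferase signal marks inhibited growth of reporter-expressing P. falciparum in infected red cells (2% hematocrit, 0.05% parasitemia final), exposed to compound two generations (96 h, 37 C, 5% CO2).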
Pf growth 48h: inhibits P. falciparum growth in the first generation, 48 h | Potency, µM (series often up to 28.7 µM), without a hit: top-dose activity change, negative = inhibition, most hits filed as inhibitors | 310,000 compounds, 5.9% hits | P. falciparum luciferase growth in erythrocytes, 48 h; note: % is set by controls: 0 for no effect and ±100 for the full control effect
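First compound was added to culture medium, then infected red cells at 0.1% parasitemia and 2% hematocrit (final). After incubation at 37 C under 5% CO2, luciferase detection reagent was dispensed and light output recorded.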
SARS PLP yeast: SARS-CoV PLP inhibition in yeast. AID 485353. 330,000 compounds, 0.19% hits. Potency, µM (top dose mostly 32.9 µM), for the others: top-dose activity, positive = growth rescue, most hits filed as activators. S. cerevisiae expressing SARS-CoV PLpro, growth rescue; calls by dose curve; note: 0% is about no effect; nearly all actives have a fitted effect of over 55% in size
NS1 inh: inhibitors of influenza NS1 protein function; Potency, µM (series often up to 46.1 µM), without a hit: top-dose activity, positive = more growth; 270,000 compounds, 0.4% hits; calls by dose curve; note: actives are rising curves; nearly all actives have a fitted effect of over 50% in size
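A cell-based growth assay was used: compounds that relieve NS1-induced slow growth of budding yeast raise OD600. Assay medium was yeast nitrogen base with ammonium sulphate and -URA supplement, pH 6.0, with 2% galactose.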
* hit, by the source's call; ? = inconclusive; / = not tested or not shown; [ ] = remark or other dose. Compounds with a hit are over-represented: about 9.5% of the library has one in this group of screens. Unless noted, calls come from the whole dose curve; as a rule, active = well fitted inhibition curve with a large enough effect; inconclusive = small, poorly fitted or top-dose-only effect, or another doubt; inactive = no such curve, though single readings can be large or run the other way. Potency is the fitted concentration of half-maximal effect.

SMILES | RE007 growth inh | Pf growth 96h | Pf growth 48h | SARS PLP yeast | NS1 inh
COc1ccc(C(CC(=O)N2CCN(c3ccccc3)CC2)c2c(OC)cc(OC)c3ccc(=O)oc23)cc1 (configuration not stated) | -10% | 8.3µM* | 7.4µM* | 1% | ?
FC(F)(F)c1ccc(-c2noc(CN3CCCN(C4CCCCC4)CC3)n2)cc1 | -3% | 9.3µM* | ? | -1% | 0%
COc1ccc(-n2c(SCC(=O)Nc3ccc(C(N)=O)cc3)nc3c([nH]c4ccccc43)c2=O)cc1OC | -2% | 12µM* | ? | 0% | 17%
Cc1ccc(S(=O)(=O)/C(C#N)=C/c2c(N3CCOCC3)nc3c(C)cccn3c2=O)cc1 | 5% | -13% | 2.1µM* | -2% | 23%
C=CCOc1ccccc1/C=N/NC(=O)c1ccc(Cl)cc1Cl | 19% | -9% | 4% | -20% | -8%
CCCCN(Cc1ccco1)S(=O)(=O)c1ccc(-c2ccc(=O)[nH]n2)s1 | 14% | 15µM* | -4% | -5% | -6%
Oc1ccccc1C1N=C(c2ccccc2)NC(c2ccccc2)=N1 | -2% | 1.7µM* | / | -14% | -6%
c1ccc(COC2CCCN(Cc3nc(-c4cnccn4)no3)C2)cc1 (configuration not stated) | -10% | ? | 15% | 1% | -4%
CCN(CC)S(=O)(=O)c1ccc(N2CCCC2)c(NC(=O)c2nn(C)c(=O)c3ccccc23)c1 | -3% | 13µM* | 13µM* | -12% | /
CCCOc1cccc(-c2cc(C(=O)NNC(=S)NCC)c3ccccc3n2)c1 | -9% | / | 10µM* | 7% | -35%
COc1cccc(Cn2cnc3c(NS(=O)(=O)c4ccc(Cl)cc4)c(C)c(C)cc32)c1 | 10% | 4.7µM* | 13µM* | 0% | 6%
Oc1c(C(c2ccccc2)N2CCN(Cc3ccccc3)CC2)sc2ncnn12 (configuration not stated) | 7% | ? | / | 0% | ?
Cc1ccc(C2(C)NC(=O)N(CC(=O)Nc3cccnc3Cl)C2=O)cc1 (configuration not stated) | 1% | -37% | 2% | -2% | /
CC[C@H](C)[C@H]1O[C@]2(CC[C@@H]1C)C[C@@H]1C[C@@H](CC=C(C)[C@@H](O[C@H]3C[C@H](OC)[C@@H](O[C@H]4C[C@H](OC)[C@@H](O)[C@H](C)O4)[C@H](C)O3)[C@@H](C)C=CC=C3CO[C@@H]4[C@H](O)C(C)=C[C@@H](C(=O)O1)[C@]34O)O2 | -9%[18.4 µM] | / | / | / | /
O=C(c1nc2n(n1)C(c1ccc(Cl)cc1)C=C(c1ccccc1)N2)N1CCOCC1 (configuration not stated) | -8% | 4% | 4.1µM* | 0% | -13%
CC1(C(=O)Nc2cccc3ccccc23)CCN1C(=O)Cc1ccc(Cl)cc1Cl (configuration not stated) | 4%[18.4 µM] | / | / | / | /
CC(C)[C@H](Nc1nc(-c2ccccc2)nc2c1oc1ccccc12)C(=O)O | 4% | -31% | ? | 6% | -37%
CC1(C(=O)Nc2ccccc2F)CCN1C(=O)Cc1cc(F)ccc1F (configuration not stated) | 0%[18.4 µM] | / | / | / | /
CCOC(=O)Nc1ccc2c(c1)N(C(=O)CN(C)C)c1ccccc1CC2 | -11%[18.4 µM] | 10µM* | -7% | -2% | -1%
Cn1c(NCCc2ccncc2)nc2cc(-c3ccsc3)sc2c1=O | -18%[18.4 µM] | / | / | / | /
O=C1NC[C@@H](CCCCN2CCN(CCc3ccc(O)cc3)C(=O)C2=O)N(CCc2ccc(O)cc2)C1=O | 3% | / | / | / | /
Cc1cccc2c1N(CCCOc1ccccc1)C(=O)C2=O | 6% | -22% | -5% | -35% | -121%
Cc1nc([N+](=O)[O-])cn1-c1ccc(N)cc1 | -11% | 12µM* | 5% | 3% | 9%
C=CCN1CC(=O)N2C(c3ccccc3)c3[nH]c4ccccc4c3C[C@H]2C1=O (some centres not stated) | -15% | ? | ? | 0% | 7%
CC(=O)c1ccc2c(c1)N(CCCN1CCC(CCO)CC1)c1ccccc1S2 | -24%[18.4 µM] | ? | 8.1µM* | / | /
SMILES | RE007 growth inh | Pf growth 96h | Pf growth 48h | SARS PLP yeast | NS1 inh
CC(C)CNC(=O)COC(=O)c1ccc2c(c1)C(=O)N(Cc1ccco1)C2=O | 21% | 12% | 19% | 7% | 4%
COc1ccccc1CNC(=O)[C@@H](NC(=O)C1CCN(C(=O)[C@@H]2CCCN2C(=O)OC(C)(C)C)CC1)C(C)C | -1% | ? | ? | -5% | -6%
CCN(CCCNC(=O)Cn1cc2c(n1)CCCC2)c1cccc(C)c1 | -2% | 13µM* | -13% | 0% | -22%
C#CCN1CCc2onc(-c3ccc(Br)cc3)c2C1=O | -26% | / | / | / | /
CC(=O)Nc1nonc1-c1nc2ccccc2n1Cc1ccccc1 | 0% | / | 12µM* | 2% | 6%
CN1CCN(C(=O)c2cc3c(c(-c4cccc(-c5cc6ccccc6o5)c4)n2)[C@H](CCO)N(S(=O)C(C)(C)C)C3)CC1 (some centres not stated) | -22% | / | / | / | /
COc1ccc(OC)c(S(=O)(=O)NC(=O)C2(C)CCN2C(=O)Cc2ccccc2Cl)c1 (configuration not stated) | -3% | / | / | / | /
O=C(CSc1nc2ccccc2c(=O)n1-c1ccccc1Cl)NC1CCS(=O)(=O)C1 (configuration not stated) | -18% | 10µM* | ? | 13% | /
CN(C)C1=NCCN1CCc1ccc(F)cc1 | -28% | 61% | 7% | -8% | /
Cn1cc(Br)c(NC(=O)/C=C/C(=O)O)n1 | 0% | 22% | -1% | 1% | -1%
Cn1c(SCCN2CCOCC2)nc2sc3c(c2c1=O)CCCC3 | 15% | -4% | -8% | 6% | 26%
COc1ccc(-c2c[n+](CC(=O)c3cccs3)c3n2CCC3)cc1 | -6% | ? | 2.3µM* | 1% | 10%
CCc1ccccc1NC(=O)CN1C(=O)C2CCCN2c2ncc(Cl)cc21 (configuration not stated) | -10% | 26% | ? | -1% | 16%
O=c1c(C(c2ccc(O)cc2)c2c(O)nc3n(c2=O)CCCS3)c(O)nc2n1CCCS2 | 3% | ? | 2.9µM* | -17% | -3%
O=C(COC(=O)CN1C(=O)c2ccccc2C1=O)NC1CCCC1 | -5% | 11% | -2% | -2% | -22%
COc1ccccc1CNC(=O)C1CCC(CNS(=O)(=O)c2ccc(F)cc2)CC1 (configuration not stated) | -3% | 0% | 0% | 13% | 5%
CC(C)(C)NC(=O)CCN(/N=C/c1ccccc1O)C1=NS(=O)(=O)c2ccccc21 | -7% | 23% | ? | 2% | -8%
CCc1ccc(-c2cc(C)no2)cc1S(=O)(=O)N1CCOc2ccc(C)cc21 | -5% | ? | 2.9µM* | -1% | 17%
Cc1ccc(C)c(NC(=O)c2cc(-c3cc(C)c(C)cc3O)n[nH]2)c1 | 10% | ? | 6.6µM* | 2% | 1%
COC(=O)c1c(NC(=O)c2nc3nc(C)cc(C(F)F)n3n2)sc2c1CCC2 | 5% | 5.2µM* | ? | 9% | 15%
